# PubChem BioAssay (NCATS)
# Records with an inconclusive call do not appear. Entries that show only a call come without a potency. A number with no mark means an inactive call. The source made the active and inactive calls. Calls come from the whole dose curve; as a rule, active = well fitted curve in the direction sought with a large enough effect; inconclusive = small, poorly fitted or top-dose-only effect, or another doubt; inactive = no such curve, though single readings can be large; an effect the other way counts as inactive or inconclusive.
# Target: Aldehyde dehydrogenase, mitochondrial (Homo sapiens) (UniProt P05091)
# Assay: qHTS for Inhibitors of the Aldehyde Dehydrogenase Family (ALDH2) Primary screen (AID 2061308); note: nearly all actives have a fitted effect of over 55% in size
# Settings: ALDH2 enzyme inhibition qHTS, 1536-well; series mostly up to 56 µM
SMILES,Potency,"activity change, negative = inhibition"
CC1=C(C(=O)Nc2nnc(-c3ccccc3)s2)C(c2nn(C)cc2Cl)N=C(Nc2nc3ccccc3o2)N1 (stereo not given),inactive,
COc1ccc(CNC(=O)c2nc(S(=O)(=O)Cc3ccccc3)ncc2Cl)cc1,inactive,
Cc1cc2c(s1)c1cnn(Cc3c(F)cccc3Cl)c(=O)c1n2C,inactive,
CC(C)(C)OC(=O)N[C@@H](Cc1ccc(OS(=O)(=O)c2cccc3cnccc23)cc1)C(=O)N1CCCN(C(=O)OC(C)(C)C)CC1,inactive,
c1nc(OCc2cnc[nH]2)c2cc(-c3ccc4c(c3)OCO4)ccc2n1,inactive,
C=C1C(=O)O[C@H]2C1CCC(C)=C1C(=O)C=C(C)[C@@]12O (stereo not given in full),inactive,
O=C(OCC#CCSc1nnc(-c2ccccc2)o1)c1ccc(F)cc1,inactive,
COC(=O)c1c(-c2ccccc2)no[n+]1[O-],inactive,
O=C(Cc1ccccc1)Nc1sc2c(c1C(=O)Nc1cccc(Cl)c1)CCCC2,inactive,
O=S(=O)(Nc1nccs1)c1ccc(NCc2ccc(Br)cc2O)cc1,inactive,
O=C1c2ccccc2C(=O)N1c1cncc2ccccc12,inactive,
Cc1cc(NS(=O)(=O)c2ccc(NC(=O)Cc3ccc(C)c(C)c3)cc2)no1,inactive,
O=[N+]([O-])c1nccn1CO[C@@H](CO)[C@H](O)CO,inactive,
Nc1ccc(-c2nnc(NC(=O)Nc3ccc(Cl)c(Cl)c3)s2)cc1,inactive,
Cc1ccc(NS(=O)(=O)c2cc3c(cc2NCCO)NC(=O)CC3)cc1C,inactive,
CC1(C)CC[C@]23CO[C@@]4(CCC5[C@@]6(C)CC[C@H](O[C@@H]7OC[C@H](O[C@@H]8O[C@H](CO)[C@@H](O)[C@H](O)[C@H]8O)[C@H](O)[C@H]7O[C@@H]7O[C@H](CO)[C@@H](O[C@@H]8O[C@H](CO)[C@@H](O)[C@H](O)[C@H]8O)[C@H](O)[C@H]7O)[C@@](C)(CO)C6CC[C@@]5(C)[C@]4(C)C[C@H]2OC2OCC(O)C(O)C2O)C3C1 (stereo not given in full),,-1.32% [at 11.2 µM]
O=C(O)c1ccc(-c2ccc3ncnc(NCC4CCCO4)c3c2)o1 (stereo not given),inactive,
O=C(/C=C/c1ccc(F)cc1)Nc1cccc([S+](=O)([O-])Nc2ccccc2F)c1,inactive,
O=C(Nc1ccc2sccc2c1)Nc1nnc(-c2ccncc2)s1,inactive,
Cc1ccc(-c2cc(C(=O)Nc3ccccc3C)c3ccccc3n2)cc1C,inactive,

SMILES,Potency,"activity change, negative = inhibition"
O=S(=O)(NCCNS(=O)(=O)c1c(F)cccc1F)c1ccc2c(c1)OCCO2,inactive,
Cc1cc(NC(=O)Nc2nnc(-c3cccnc3)s2)ccc1Cl,inactive,
O=C(NCCc1ccc2c(c1)OCO2)c1cc2sccc2n1Cc1ccccc1,inactive,
Cc1c(P(=S)(c2ccccc2)c2ccccc2)[n+]2ccccc2n1CCCc1ccccc1,inactive,
O=C(O)C[C@H]1CCC(=O)[C@@H]1C/C=C\CCO,inactive,
COc1cc2nc(N3CCN(C(=O)c4ccco4)C4CCCCC43)nc(N)c2cc1OC (stereo not given),inactive,
COc1cccc(C2c3c(ncn(-c4ccccn4)c3=N)Oc3ccc4ccccc4c32)c1 (stereo not given),inactive,
Cc1nc(NCc2ccccc2)c2nc(-c3ccccc3)n(CCN(C)C)c2n1,inactive,
O=C(Nc1ccc2ccccc2c1)Nc1nnc(-c2ccc(Cl)cc2)s1,inactive,
COc1ccc(S(=O)(=O)NC2CCN(C#N)CC2)cc1,inactive,
NC(=O)c1ccccc1-c1noc(-c2ccccc2F)n1,inactive,
Cc1ccccc1C(=O)n1ccc2cc(-c3nc(NC(=O)Cc4ccc5c(c4)OCO5)sc3C)ccc21,inactive,
C=C1C(=O)OC2/C=C(\COC(C)=O)CC/C=C(\C=O)CC(OC(=O)C(C)CC)C12 (stereo not given),inactive,
Cc1ccc(-c2ccc(=O)n(CC(=O)NCCc3cnc[nH]3)n2)cc1,inactive,
O=C(Nc1ccc(S(=O)(=O)Nc2nccs2)cc1)C1CCC2(CC1)CC2,inactive,
C[S+](=O)([O-])c1ccc(-c2ccc(=O)n(CC(=O)NCCc3ccccc3)n2)cc1,inactive,
Cn1c(NC2=NC3(CCCC3)C3=C(CCCC3=O)N2)nc2ccccc21,inactive,
CCC12CCCN3CCc4c(n(c5ccccc45)C(O)C1)C32 (stereo not given),inactive,
O=C(O)c1cccc2c1C(=O)N(c1ccccc1)C2,inactive,
COc1cc(Cl)c(C)cc1NC(=O)C(OC(=O)CNC(=O)c1ccccc1)c1ccccc1 (stereo not given),inactive,

# Target: Retinaldehyde dehydrogenase 3 (Homo sapiens) (UniProt P47895)
# Assay: qHTS for Inhibitors of the Aldehyde Dehydrogenase Family (ALDH1A3) Primary screen (AID 2061315)
# Settings: ALDH inhibition qHTS; series mostly up to 56 µM
SMILES,Potency,"activity change, negative = inhibition"
CC1=C(C(=O)Nc2nnc(-c3ccccc3)s2)C(c2nn(C)cc2Cl)N=C(Nc2nc3ccccc3o2)N1 (stereo not given),inactive,
COc1ccc(CNC(=O)c2nc(S(=O)(=O)Cc3ccccc3)ncc2Cl)cc1,inactive,
Cc1cc2c(s1)c1cnn(Cc3c(F)cccc3Cl)c(=O)c1n2C,inactive,
CC(C)(C)OC(=O)N[C@@H](Cc1ccc(OS(=O)(=O)c2cccc3cnccc23)cc1)C(=O)N1CCCN(C(=O)OC(C)(C)C)CC1,inactive,
c1nc(OCc2cnc[nH]2)c2cc(-c3ccc4c(c3)OCO4)ccc2n1,inactive,
C=C1C(=O)O[C@H]2C1CCC(C)=C1C(=O)C=C(C)[C@@]12O (stereo not given in full),inactive,
O=C(OCC#CCSc1nnc(-c2ccccc2)o1)c1ccc(F)cc1,inactive,
COC(=O)c1c(-c2ccccc2)no[n+]1[O-],inactive,
O=C(Cc1ccccc1)Nc1sc2c(c1C(=O)Nc1cccc(Cl)c1)CCCC2,inactive,
O=S(=O)(Nc1nccs1)c1ccc(NCc2ccc(Br)cc2O)cc1,inactive,
O=C1c2ccccc2C(=O)N1c1cncc2ccccc12,inactive,
Cc1cc(NS(=O)(=O)c2ccc(NC(=O)Cc3ccc(C)c(C)c3)cc2)no1,inactive,
O=[N+]([O-])c1nccn1CO[C@@H](CO)[C@H](O)CO,inactive,
Nc1ccc(-c2nnc(NC(=O)Nc3ccc(Cl)c(Cl)c3)s2)cc1,inactive,
Cc1ccc(NS(=O)(=O)c2cc3c(cc2NCCO)NC(=O)CC3)cc1C,inactive,
CC1(C)CC[C@]23CO[C@@]4(CCC5[C@@]6(C)CC[C@H](O[C@@H]7OC[C@H](O[C@@H]8O[C@H](CO)[C@@H](O)[C@H](O)[C@H]8O)[C@H](O)[C@H]7O[C@@H]7O[C@H](CO)[C@@H](O[C@@H]8O[C@H](CO)[C@@H](O)[C@H](O)[C@H]8O)[C@H](O)[C@H]7O)[C@@](C)(CO)C6CC[C@@]5(C)[C@]4(C)C[C@H]2OC2OCC(O)C(O)C2O)C3C1 (stereo not given in full),,1.39% [at 11.2 µM]
O=C(O)c1ccc(-c2ccc3ncnc(NCC4CCCO4)c3c2)o1 (stereo not given),inactive,
O=C(/C=C/c1ccc(F)cc1)Nc1cccc([S+](=O)([O-])Nc2ccccc2F)c1,inactive,
O=C(Nc1ccc2sccc2c1)Nc1nnc(-c2ccncc2)s1,inactive,
Cc1ccc(-c2cc(C(=O)Nc3ccccc3C)c3ccccc3n2)cc1C,inactive,

SMILES,Potency,"activity change, negative = inhibition"
O=S(=O)(NCCNS(=O)(=O)c1c(F)cccc1F)c1ccc2c(c1)OCCO2,inactive,
Cc1cc(NC(=O)Nc2nnc(-c3cccnc3)s2)ccc1Cl,inactive,
O=C(NCCc1ccc2c(c1)OCO2)c1cc2sccc2n1Cc1ccccc1,inactive,
Cc1c(P(=S)(c2ccccc2)c2ccccc2)[n+]2ccccc2n1CCCc1ccccc1,inactive,
O=C(O)C[C@H]1CCC(=O)[C@@H]1C/C=C\CCO,inactive,
COc1cc2nc(N3CCN(C(=O)c4ccco4)C4CCCCC43)nc(N)c2cc1OC (stereo not given),inactive,
COc1cccc(C2c3c(ncn(-c4ccccn4)c3=N)Oc3ccc4ccccc4c32)c1 (stereo not given),inactive,
Cc1nc(NCc2ccccc2)c2nc(-c3ccccc3)n(CCN(C)C)c2n1,inactive,
O=C(Nc1ccc2ccccc2c1)Nc1nnc(-c2ccc(Cl)cc2)s1,inactive,
COc1ccc(S(=O)(=O)NC2CCN(C#N)CC2)cc1,inactive,
NC(=O)c1ccccc1-c1noc(-c2ccccc2F)n1,inactive,
Cc1ccccc1C(=O)n1ccc2cc(-c3nc(NC(=O)Cc4ccc5c(c4)OCO5)sc3C)ccc21,inactive,
C=C1C(=O)OC2/C=C(\COC(C)=O)CC/C=C(\C=O)CC(OC(=O)C(C)CC)C12 (stereo not given),inactive,
Cc1ccc(-c2ccc(=O)n(CC(=O)NCCc3cnc[nH]3)n2)cc1,inactive,
O=C(Nc1ccc(S(=O)(=O)Nc2nccs2)cc1)C1CCC2(CC1)CC2,inactive,
C[S+](=O)([O-])c1ccc(-c2ccc(=O)n(CC(=O)NCCc3ccccc3)n2)cc1,inactive,
Cn1c(NC2=NC3(CCCC3)C3=C(CCCC3=O)N2)nc2ccccc21,inactive,
CCC12CCCN3CCc4c(n(c5ccccc45)C(O)C1)C32 (stereo not given),inactive,
O=C(O)c1cccc2c1C(=O)N(c1ccccc1)C2,inactive,
COc1cc(Cl)c(C)cc1NC(=O)C(OC(=O)CNC(=O)c1ccccc1)c1ccccc1 (stereo not given),inactive,
